The values that follow come from PubChem BioAssay (NCATS).

Values without a mark were called inactive. Inconclusive results are not listed. Activity calls are given as the source filed them. Unless noted, calls follow the shape of the dose curve; as a rule, active = well fitted curve in either direction with a large enough effect (not every such curve was filed as active); inconclusive = small, poorly fitted or top-dose-only effect, or another doubt; inactive = flat fitted curve, though single readings scatter.

In assay [1] the target is Lysosomal acid glucosylceramidase (Homo sapiens) (UniProt P04062). Put plainly: Glucocerebrosidase-p2 (AID 348; in the data active = potency below about 10 µM; also: potency is read from the fitted curve at half-maximal effect). The settings on record: purified GBA, blue fluorogenic substrate, 40 min. The procedure, abridged:
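Compounds titrated from 0.6 nM upwards against 0.2 nM enzyme in pH 5.9 citric acid/KH2PO4, taurocholate, tween-20; blue fluorogenic substrate 80 uM, 40 min room temperature, stopped and read Ex 365/Em 440 for AC50.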

The nature of assay [2]: AP1 Signaling Pathway (AID 357).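 Also: ME-180 reporter cells stimulated with EGF at its EC50 level; % is scaled to controls: 0 for no effect and ±100 for the full control effect.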 The settings on record: ME-180 AP-1-bla reporter, EGF-induced, beta-lactamase ratio, 5 h; at 7.69 µM (top of the series) unless noted. The procedure, abridged: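 Modulation of EGF-driven AP-1 transcription was assessed with a beta-lactamase reporter in ME-180 cells. Compound and EC50 EGF were co-incubated 5 hours at 37 °C before 2.5-hour CCF4 loading at room temperature and dual-emission reading.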

The target in assay [3] is Cytochrome P450 1A2 (Homo sapiens) (UniProt P05177). Put plainly: p450-cyp1a2 (AID 410; calls by dose curve; also: potency is read from the fitted curve at half-maximal effect;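 as to activity change, negative = inhibition: -100% = full effect of reference inhibitor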). The settings on record: recombinant CYP1A2, luciferin-ME demethylation, luminescence; series mostly up to 11.4 µM. The procedure, abridged: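 Luminescent readout of luciferin formed from Luciferin-ME by human CYP1A2; data normalized against complete inhibition by 57 uM furafylline. Enzyme 20nM, substrate 100uM at Km, 100mM KPO4 buffer, 60 min reaction at room temperature.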
Cytochrome P450 1A2 (Homo sapiens), sequence (P05177 whole entry, looked up): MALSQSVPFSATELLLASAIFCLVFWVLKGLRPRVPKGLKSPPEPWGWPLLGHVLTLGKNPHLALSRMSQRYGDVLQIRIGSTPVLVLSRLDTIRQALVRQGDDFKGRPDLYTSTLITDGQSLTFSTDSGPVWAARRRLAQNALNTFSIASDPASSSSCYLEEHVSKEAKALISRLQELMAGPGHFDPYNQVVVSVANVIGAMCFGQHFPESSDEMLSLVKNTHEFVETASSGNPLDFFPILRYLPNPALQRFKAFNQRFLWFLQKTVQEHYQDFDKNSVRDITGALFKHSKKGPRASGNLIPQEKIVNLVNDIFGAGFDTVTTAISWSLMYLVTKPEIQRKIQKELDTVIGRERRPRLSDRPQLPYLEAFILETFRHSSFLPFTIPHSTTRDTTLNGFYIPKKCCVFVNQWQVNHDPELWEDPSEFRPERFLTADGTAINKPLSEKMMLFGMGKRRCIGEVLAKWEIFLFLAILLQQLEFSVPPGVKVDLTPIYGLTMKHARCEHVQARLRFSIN

The nature of assay [4]: NFAT Signaling Pathway (AID 444).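 Also: carbachol stimulus at about its EC50 of 1 µM final; % is scaled to controls: 0 for no effect and ±100 for the full control effect.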 The note with it: Jurkat NFAT-bla M1, carbachol, beta-lactamase ratio, 5 h; at 7.69 µM (top of the series) unless noted. The gist of the method: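 Jurkat cells with NFAT-driven β-lactamase reporter and co-expressed M1 receptor, stimulated with carbachol (final 1 uM, ~EC50), compound titration, 5 h at 37 °C. CCF4 loaded 1 h at RT; 460/530 nm ratio gave %activity and AC50.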

A short description of assay [5]: Stat Signaling Pathway (AID 446).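 Also: ME-180 cervical cancer cells given 40 pM IL-6 alongside compound; SIE-controlled beta-lactamase reporter measured as 460/530 nm FRET emission ratio; % is scaled to controls: 0 for no effect and ±100 for the full control effect.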 The settings on record: ME-180 SIE beta-lactamase reporter, IL-6 stimulated, 5 h; at 7.69 µM (top of the series) unless noted. The procedure, abridged: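 Screening format detects activators and inhibitors alike: ME-180 SIE-bla cells stimulated at 40 pM IL-6 for 5 hrs with compound, then dual-emission beta-lactamase read at 405 nm excitation.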

Assay [6] addresses Glucocorticoid receptor (Homo sapiens) (UniProt P04150). Description: GR-GFP Redistribution (AID 450;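 active = compounds whose dose series gives a full or clear partial fitted curve of increased nuclear translocation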; also: potency is read from the fitted curve at half-maximal effect). The note with it: U2OS GR-GFP nuclear translocation, laser cytometry, 2 h.
Assay [7] shares this target. Description: GR-EFC Redistribution (AID 451; calls by dose curve; also: potency is read from the fitted curve at half-maximal effect). The note with it: CHO-K1 GR-EFC translocation, beta-gal luminescence, 2 h. The gist of the method: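 CHO-K1 cells expressing nuclear EA and GR-ED fragments of b-gal; compounds titrated up to 46 uM final, 2 h at 37 C. GR nuclear translocation read as complemented b-gal luminescence after 1 h RT detection.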
The target of assay [8] is Mitogen-activated protein kinase 10 (Mus musculus) (UniProt Q61831). Description: JNK3 AlphaScreen Assay (AID 530).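 Also: kinase came from lysate of stimulated human HepG2 cells; signal reports phosphorylation of biotinylated GST-cJun 1-79 at Ser73 with 10 µM ATP; % is scaled to controls: 0 for no effect and ±100 for the full control effect.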 The settings on record: JNK3 lysate, c-Jun phosphorylation; series mostly up to 11.4 µM. The procedure, abridged: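 Pre-activated (IL-1β/TNFα) JNK3 in HepG2 lysates phosphorylates biotin-GST-cJun(1-79), 10 uM ATP; anti-phospho-cJun(Ser73) AlphaScreen read at room temperature, pH 7.6 Tris buffer. Compounds pre-incubated 15 min as titrations.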
For orientation: Bead proximity is the source of the signal in Alpha formats.

For assay [9], the target named is 3',5'-cyclic-AMP phosphodiesterase 4B (Homo sapiens) (UniProt Q07343). Description: qHTS Assay for Inhibitors of PDE-IV (AID 607; active = well fitted activation curve with a large enough effect in the main read-out, with a control signal flat, not every such curve was filed as active; also: % of control where 0% means no effect). The note with it: HEK293 ACTOne CNG channel cells, membrane potential fluorescence; series mostly up to 22.9 µM. The procedure, abridged: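 The readout is membrane depolarisation from a cAMP-sensing CNG channel, detected with a potential dye at ex 535/em 590. Cells were HEK293-derived (endogenous PDE-IV) at 1000 cells/well, titrated up to 22.9 uM final.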
3',5'-cyclic-AMP phosphodiesterase 4B (Homo sapiens), sequence (Q07343 whole entry, looked up): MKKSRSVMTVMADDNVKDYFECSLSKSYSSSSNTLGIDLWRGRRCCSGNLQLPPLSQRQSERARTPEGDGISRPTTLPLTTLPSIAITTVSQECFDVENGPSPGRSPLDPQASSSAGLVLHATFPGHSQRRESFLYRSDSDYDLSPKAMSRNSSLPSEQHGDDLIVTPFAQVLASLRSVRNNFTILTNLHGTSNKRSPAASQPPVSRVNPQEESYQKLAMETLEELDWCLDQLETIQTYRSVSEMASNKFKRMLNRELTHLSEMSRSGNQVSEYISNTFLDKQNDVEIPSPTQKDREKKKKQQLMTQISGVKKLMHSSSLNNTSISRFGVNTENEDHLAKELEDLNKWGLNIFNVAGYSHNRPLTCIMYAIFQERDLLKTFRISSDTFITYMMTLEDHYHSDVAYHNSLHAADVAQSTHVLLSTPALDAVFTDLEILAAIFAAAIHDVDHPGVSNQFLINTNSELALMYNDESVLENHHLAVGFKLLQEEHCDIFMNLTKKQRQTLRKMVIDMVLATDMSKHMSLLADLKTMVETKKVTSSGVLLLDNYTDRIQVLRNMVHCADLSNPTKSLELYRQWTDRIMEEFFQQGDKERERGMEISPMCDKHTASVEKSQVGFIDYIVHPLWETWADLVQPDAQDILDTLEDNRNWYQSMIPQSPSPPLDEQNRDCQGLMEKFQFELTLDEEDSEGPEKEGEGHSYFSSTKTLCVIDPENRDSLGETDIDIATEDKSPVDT

Assay [10] concerns the target Cytochrome P450 3A4 (Homo sapiens) (UniProt P08684). Description: qHTS Assay for Activators of Cytochrome P450 3A4 (AID 885; active = well fitted curve in the direction sought with a large enough effect; an effect the other way counts as inactive or inconclusive; also: nearly all actives have a fitted effect of over 65% in size). The note with it: recombinant CYP3A4, Luciferin-PPXE luminescence, 60 min; series mostly up to 11.4 µM. The procedure, abridged:
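Steps: enzyme/substrate mix dispensed; compound added, 10 min RT; NADPH regeneration solution added, 60 min RT; luciferin detection buffer stops reaction; 20 min later luminescence measured.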

Assay [11] concerns the target Cytochrome P450 2C19 (Homo sapiens) (UniProt P33261). Put plainly: qHTS Assay for Inhibitors and Substrates of Cytochrome P450 2C19 (AID 899; active = well fitted curve in the direction sought with a large enough effect; an effect the other way counts as inactive or inconclusive; also: potency is read from the fitted curve at half-maximal effect; nearly all actives have a fitted effect of over 60% in size). The settings on record: recombinant CYP2C19, luciferin-H EGE luminescence; series mostly up to 11.4 µM. The gist of the method:
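5 nM human CYP2C19 with 10uM Luciferin-H EGE (at KM) in 50mM KPO4, compound preincubated 10 min at 37C, then NADPH regeneration for 60 min at 37C. Luciferin read by luminescence after detection reagent; normalized to 57uM ketoconazole as full inhibition.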
On the technique in general: Quantitative high-throughput screening tests each substance at several concentrations.

Assay [12] concerns the target Cytochrome P450 2D6 (Homo sapiens) (UniProt P10635). Put plainly: qHTS Assay for Inhibitors and Substrates of Cytochrome P450 2D6 (AID 891; active = well fitted curve in the direction sought with a large enough effect; an effect the other way counts as inactive or inconclusive; also: potency is read from the fitted curve at half-maximal effect; nearly all actives have a fitted effect of over 60% in size). The settings on record: recombinant CYP2D6, luciferin-ME EGE luminescence; series mostly up to 11.4 µM. The gist of the method:
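Human CYP2D6 (5 nM) with 30 uM Luciferin-ME EGE (at Km) in 100 mM KPO4, compound preincubated 10 min, then NADPH regeneration system for 60 min at room temperature. Luciferin read by luminescence; normalized to 1.43 uM quinidine.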

Cytochrome P450 2C19 (Homo sapiens), sequence (P33261 whole entry, looked up): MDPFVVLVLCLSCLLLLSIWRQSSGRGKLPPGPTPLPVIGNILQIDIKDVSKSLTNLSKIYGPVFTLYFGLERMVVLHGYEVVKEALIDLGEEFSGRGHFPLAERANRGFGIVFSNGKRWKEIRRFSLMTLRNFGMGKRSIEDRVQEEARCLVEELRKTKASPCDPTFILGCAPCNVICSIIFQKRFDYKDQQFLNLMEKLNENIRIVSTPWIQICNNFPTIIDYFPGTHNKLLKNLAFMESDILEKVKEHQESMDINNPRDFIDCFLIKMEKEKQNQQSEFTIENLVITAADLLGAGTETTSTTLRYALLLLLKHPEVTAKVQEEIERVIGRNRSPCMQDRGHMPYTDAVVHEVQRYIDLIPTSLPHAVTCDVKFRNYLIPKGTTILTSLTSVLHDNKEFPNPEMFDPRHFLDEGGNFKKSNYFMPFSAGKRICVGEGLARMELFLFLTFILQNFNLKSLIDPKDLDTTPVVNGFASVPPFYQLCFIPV
Cytochrome P450 3A4 (Homo sapiens), sequence (P08684 whole entry, looked up): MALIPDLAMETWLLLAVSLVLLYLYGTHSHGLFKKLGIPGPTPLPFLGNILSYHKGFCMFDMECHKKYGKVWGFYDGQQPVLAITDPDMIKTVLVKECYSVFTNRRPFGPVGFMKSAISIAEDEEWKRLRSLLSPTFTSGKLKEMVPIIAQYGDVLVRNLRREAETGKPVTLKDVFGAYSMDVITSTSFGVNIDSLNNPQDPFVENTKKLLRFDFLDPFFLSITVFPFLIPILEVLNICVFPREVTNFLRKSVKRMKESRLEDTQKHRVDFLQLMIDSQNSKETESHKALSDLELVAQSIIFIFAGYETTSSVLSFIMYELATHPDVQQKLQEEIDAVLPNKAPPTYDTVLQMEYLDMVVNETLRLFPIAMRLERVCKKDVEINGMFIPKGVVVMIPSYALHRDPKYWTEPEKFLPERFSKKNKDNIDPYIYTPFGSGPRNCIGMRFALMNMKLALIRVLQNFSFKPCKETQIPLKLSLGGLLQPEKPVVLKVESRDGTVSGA
Glucocorticoid receptor (Homo sapiens), sequence (P04150 whole entry, looked up, the tested form may be a part): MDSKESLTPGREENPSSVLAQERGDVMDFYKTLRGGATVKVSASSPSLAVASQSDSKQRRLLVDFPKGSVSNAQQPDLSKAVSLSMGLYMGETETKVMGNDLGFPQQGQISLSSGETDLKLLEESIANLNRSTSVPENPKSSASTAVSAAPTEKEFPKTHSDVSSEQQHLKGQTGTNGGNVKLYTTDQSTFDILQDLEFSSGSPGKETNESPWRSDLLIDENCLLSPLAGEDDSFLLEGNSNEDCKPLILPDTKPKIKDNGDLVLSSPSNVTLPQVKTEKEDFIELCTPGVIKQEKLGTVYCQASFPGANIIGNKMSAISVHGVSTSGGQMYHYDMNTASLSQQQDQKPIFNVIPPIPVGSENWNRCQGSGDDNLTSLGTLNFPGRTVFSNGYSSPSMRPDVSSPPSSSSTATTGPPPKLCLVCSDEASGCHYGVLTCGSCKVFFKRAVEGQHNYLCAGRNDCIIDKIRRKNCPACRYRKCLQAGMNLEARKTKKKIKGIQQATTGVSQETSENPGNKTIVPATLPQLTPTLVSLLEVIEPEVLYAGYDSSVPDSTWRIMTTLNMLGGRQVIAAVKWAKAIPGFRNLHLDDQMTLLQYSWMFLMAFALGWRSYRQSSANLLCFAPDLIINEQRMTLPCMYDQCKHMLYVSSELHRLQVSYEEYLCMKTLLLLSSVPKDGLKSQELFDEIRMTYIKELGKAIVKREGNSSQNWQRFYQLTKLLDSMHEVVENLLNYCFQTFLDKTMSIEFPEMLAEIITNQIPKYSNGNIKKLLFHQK
Lysosomal acid glucosylceramidase (Homo sapiens), sequence (P04062 whole entry, looked up): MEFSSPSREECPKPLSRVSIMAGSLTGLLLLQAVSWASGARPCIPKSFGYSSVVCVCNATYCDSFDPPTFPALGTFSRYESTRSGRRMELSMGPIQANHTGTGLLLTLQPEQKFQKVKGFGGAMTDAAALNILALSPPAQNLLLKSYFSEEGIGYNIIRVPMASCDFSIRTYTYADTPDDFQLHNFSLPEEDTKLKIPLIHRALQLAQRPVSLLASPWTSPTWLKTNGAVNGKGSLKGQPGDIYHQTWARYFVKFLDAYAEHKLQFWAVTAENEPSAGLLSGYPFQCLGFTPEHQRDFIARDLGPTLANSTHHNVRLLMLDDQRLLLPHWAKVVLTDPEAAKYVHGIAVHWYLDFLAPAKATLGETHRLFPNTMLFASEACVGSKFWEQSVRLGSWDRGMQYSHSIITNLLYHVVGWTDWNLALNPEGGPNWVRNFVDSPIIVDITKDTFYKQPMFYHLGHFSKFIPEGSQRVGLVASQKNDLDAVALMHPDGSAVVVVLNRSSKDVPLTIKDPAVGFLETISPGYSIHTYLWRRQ
Cytochrome P450 2D6 (Homo sapiens), sequence (P10635 whole entry, looked up): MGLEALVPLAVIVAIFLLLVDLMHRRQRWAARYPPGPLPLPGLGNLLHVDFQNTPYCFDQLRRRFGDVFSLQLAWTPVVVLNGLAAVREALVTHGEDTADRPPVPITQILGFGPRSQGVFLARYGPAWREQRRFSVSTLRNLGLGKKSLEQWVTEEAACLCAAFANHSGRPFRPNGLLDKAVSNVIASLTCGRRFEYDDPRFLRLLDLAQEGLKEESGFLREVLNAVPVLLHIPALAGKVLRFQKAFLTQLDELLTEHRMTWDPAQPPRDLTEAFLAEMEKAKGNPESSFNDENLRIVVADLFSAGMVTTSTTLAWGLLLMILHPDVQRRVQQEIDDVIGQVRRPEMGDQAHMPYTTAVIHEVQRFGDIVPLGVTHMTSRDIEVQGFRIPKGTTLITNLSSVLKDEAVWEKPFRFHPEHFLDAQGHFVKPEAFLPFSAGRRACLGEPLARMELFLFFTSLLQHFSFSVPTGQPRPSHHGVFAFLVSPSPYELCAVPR

For the compound `O=C(O)c1ccc(Oc2nc3ccccc3s2)cc1`, the Potency was greater than 11.4 µM in [1]; 3.16 µM (active) in assay [3]; greater than 46 µM in assay [6]; greater than 9.22 µM in [7]; 3.98 µM (active) in [11]. Besides, the activity change, negative = inhibition in assay [2] was -5.86%; in assay [4], 11.2%. In addition, the activity, negative = inhibition in assay [5] was 5.77%. In addition, the Potency result in assay [8], in assay [9] and in assay [10] was “inactive” throughout.

For the compound `Cn1c(=O)c2[nH]c(SCCN3CCOCC3)nc2n(C)c1=S`, the Potency in assay [1] was greater than 11.4 µM; in assay [3], 0.631 µM (active); in [6], greater than 46 µM; in assay [7], greater than 9.22 µM. Moreover, the activity change, negative = inhibition in [2] was 0.183%; in assay [4], 15.6%. Moreover, the activity, negative = inhibition in assay [5] is 1.45%. The Potency entry in assay [8], in assay [9] and in assay [10] was “inactive” throughout.

For the compound `c1nc(NCCc2cnc[nH]2)c2[nH]cnc2n1`, the Potency in [1] was greater than 11.4 µM; in assay [3], 5.01 µM (active); in assay [6], greater than 46 µM; in [7], greater than 9.22 µM. Further, the activity change, negative = inhibition is 3.43% in assay [2] and 6.94% in [4]. In assay [5], the activity, negative = inhibition is 0.609%. Further, the Potency result in assay [8], in assay [9] and in assay [10] was “inactive” in each case.

On to `COc1cccc2[nH]c(-c3ccccn3)nc12`, for which the Potency in assay [1] is greater than 11.4 µM; in assay [3], 0.794 µM (active); in [6], greater than 46 µM; in [7] it was greater than 9.22 µM; in assay [11], 2.51 µM (active). In addition, the activity change, negative = inhibition is -2.26% in [2] and 1.67% in [4]. Further, in assay [5], the activity, negative = inhibition is 4.98%. The Potency result in assay [8], in assay [9] and in [10] was “inactive” in each case.

In the case of `Oc1cccc2ccc(SSc3ccc4cccc(O)c4n3)nc12`, the Potency in assay [1] is greater than 11.4 µM; in [3], 3.16 µM (active); in [6], greater than 46 µM; in assay [7] it was greater than 9.22 µM; in assay [11], 3.16 µM (active). The results for the activity change, negative = inhibition in [2] and in assay [4] were 1.21% and -22.6%, respectively. In addition, the activity, negative = inhibition in [5] is -15.4%. Besides, the Potency entry in assay [8], in assay [9] and in [10] was “inactive” in each case.

Take `Cn1c(=O)c2[nH]c(CCS)nc2n(C)c1=O`: the Potency is greater than 11.4 µM in assay [1], greater than 46 µM in assay [6] and greater than 9.22 µM in [7]. In addition, the activity change, negative = inhibition in [2] is 3.25%; in assay [4], -18%. Moreover, the Potency entry in assay [3], in assay [8], in [9] and in assay [10] was “inactive” each time. Besides, the activity, negative = inhibition in assay [5] was 3.06%.

As for `[O-][n+]1c(CN2CCCCC2)nc2cccc3c2c1-c1ccccc1-3`, the Potency in assay [1] was greater than 11.4 µM; in [3], 1.58 µM (active); in assay [6] it was greater than 46 µM; in assay [7], greater than 9.22 µM. In addition, the activity change, negative = inhibition was -8.04% in assay [2] and 26.2% in assay [4]. In addition, the activity, negative = inhibition in assay [5] was 6.89%. The Potency entry in [8], in assay [9] and in assay [10] was “inactive” in each case.

Consider `C[C@H](C(=O)c1ccccc1)[C@@H](c1ccccc1)N1CCOCC1`, for which the Potency in assay [1] is greater than 11.4 µM; in assay [6], greater than 46 µM; in [7] it was greater than 9.22 µM; in assay [11], 1.58 µM (active). In addition, the activity change, negative = inhibition was -4.08% in assay [2] and 5.21% in [4]. Also, the Potency result in assay [3], in assay [8], in assay [9] and in assay [10] was “inactive” throughout. Further, the activity, negative = inhibition in assay [5] is 8.2%.

For `CC1=CC(C)(C)Nc2ccc(CSc3ccccc3)cc21`, the Potency in assay [1] is greater than 11.4 µM; in assay [3], 0.501 µM (active); in [6], greater than 46 µM; in [7], greater than 9.22 µM; in assay [12], 0.631 µM (active); in assay [11], 0.316 µM (active). Besides, the activity change, negative = inhibition in assay [2] was 3.94%; in assay [4] it was -4.82%. Moreover, the activity, negative = inhibition in assay [5] is -11.8%. Besides, the Potency result in assay [8], in assay [9] and in assay [10] was “inactive” each time.

`CC[C@H]1CC[C@H]2[C@@H]3CC=C4C[C@H](OC(C)=O)[C@@H](N)C[C@@]4(C)[C@H]3CC[C@@]12C`: the figures for the Potency in assay [1], in assay [6] and in [7] were greater than 11.4 µM, greater than 46 µM and greater than 9.22 µM, respectively. Besides, the activity change, negative = inhibition was 8.35% in [2] and 8.17% in assay [4]. In addition, the Potency entry in [3], in assay [8], in assay [9] and in assay [10] was “inactive” throughout. Moreover, the activity, negative = inhibition in [5] is -1.58%.

Consider `C[C@@H]1CCCN(CP(=O)(c2ccccc2)c2ccccc2)C1`, for which the Potency was greater than 11.4 µM in assay [1], greater than 46 µM in assay [6] and greater than 9.22 µM in assay [7]. For the same compound, the activity change, negative = inhibition was 2.85% in assay [2] and -1.11% in assay [4]. Further, the Potency result in assay [3], in assay [8], in [9] and in [10] was “inactive” in each case. The activity, negative = inhibition in [5] is 0.378%.

Regarding `Nc1ccccc1SCc1csc(-c2ccc(Cl)cc2)n1`, the Potency in assay [1] is greater than 11.4 µM; in assay [3], 0.631 µM (active); in assay [6], greater than 46 µM; in [7], greater than 9.22 µM; in assay [11], 0.501 µM (active). Also, the activity change, negative = inhibition in [2] is -17.2%; in [4], -25.4%. Besides, the activity, negative = inhibition in [5] was -11.2%. Moreover, the Potency entry in [8], in [9] and in [10] was “inactive” each time.

As for `O=C(CC(=O)c1ccncc1)c1ccccc1`, the Potency was greater than 11.4 µM in [1]; 0.1 µM (active) in assay [3]; greater than 46 µM in assay [6]; greater than 9.22 µM in assay [7]; 0.398 µM (active) in assay [11]. Moreover, the values for the activity change, negative = inhibition in assay [2] and in assay [4] were 4.49% and 13.8%, respectively. Besides, in assay [5], the activity, negative = inhibition was 4.76%. Moreover, the Potency result in assay [8], in assay [9] and in [10] was “inactive” in each case.

`COc1ccc(Oc2ncc3nc(C)c(=O)n(-c4ccc(OC)cc4)c3n2)cc1`: the Potency in [1] is greater than 11.4 µM; in assay [3] it was 15.8 µM (active); in [6], greater than 9.22 µM; in [7] it was greater than 46 µM. In addition, the activity change, negative = inhibition is -21.8% in [2] and -15.1% in assay [4]. The activity, negative = inhibition in assay [5] was -16.4%. Besides, the Potency result in [8], in [9] and in assay [10] was “inactive” in each case.
